High-throughput results as filed in PubChem BioAssay.
KB-3-1 tox: kills parental KB-3-1 adenocarcinoma cells. KB-3-1 viability, CellTiter-Glo ATP luminescence, 72 h. Potency, µM (series often up to 46.1 µM), hits mostly cytotoxic. 1.4% of 400,000 active; further: on the % scale 0 is the no-effect control and ±100 the full control effect; nearly all actives have a fitted effect of over 60% in size
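KB-3-1 parental drug-naive adenocarcinoma cells in DMEM/10% FBS, incubated 72 h at 37 C with pin-transferred compounds across a concentration series. Viability by CellTiter-Glo luminescence; concentration-response curves fitted after normalization.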
MCF10A rereplic: induces DNA re-replication in MCF 10a normal breast cells. 2.9% of 350,000 active. Potency, µM (titrated, usually from 46.1 µM), for inactives: at the top dose activity, positive = re-replication, usual class: activators. MCF 10A DNA re-replication, Hoechst nuclear intensity, 48 h; further: % of control where 0% means no effect; nearly all actives have a fitted effect of over 50% in size
SW480 rerep: inducers of DNA re-replication in SW480 colon cancer cells; SW480 DNA re-replication, Hoechst DNA content imaging, 48 h; Potency, µM (top dose mostly 46.1 µM), for inactives: at the highest dose re-replication activation, usual class: activators; 1.8% of 340,000 active; AID 624297; further: % of control where 0% means no effect; nearly all actives have a fitted effect of over 55% in size
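Hoechst fluorescence of nuclei (405 nm excitation, 500-530 nm emission) measured by plate-scanning imager after 48 hr compound exposure at 37 C; re-replication scored as increased number of nuclei with elevated intensity.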
HT1080NT lethal: kills 2HG-producing HT-1080-NT fibrosarcoma cells; Potency, µM (doses to about 46.1 µM), for inactives: top-dose activity, negative = less viability, usual class: cytotoxic; HT-1080-NT fibrosarcoma viability, CellTiter-Glo ATP luminescence, 48 h; 1.6% of 360,000 active;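 further: NT is the 2HG producing partner of a matched IDH1 knockdown line; 0% = DMSO-treated cells and -100% = media-only wells without cells; nearly all actives have a fitted effect of over 55% in size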
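Viability by CellTiter-Glo luminescence after 48 h compound exposure at 37C of HT-1080-NT cells (750/well, RPMI, 5% FBS). % activity scaled between DMSO wells and medium-only wells, then curve-fitted and categorized by curve class.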
KB-V1 cytotox: kills drug-selected multidrug resistant KB-V1 cells. AID 1347076. Potency, µM (highest dose often 46.1 µM), actives largely listed as cytotoxic. KB-V1 MDR cells viability, CellTiter-Glo, 72 h. 3.4% of 400,000 active; further: on the % scale 0 is the no-effect control and ±100 the full control effect; nearly all actives have a fitted effect of over 60% in size
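Following 72 h at 37 degrees C with compound, KB-V1 cell viability was read by CellTiter-Glo luminescence, medium being phenol-red-free DMEM plus 10% FBS; concentration-response parameters came from normalized, curve-fitted qHTS data.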
HT1080 IDH1KD tx: HT-1080 IDH1 knockdown cell toxicity (counter line); HT-1080 IDH1 knockdown viability, ATP luminescence, 48 h; Potency, µM (series often up to 46.1 µM), for inactives: top-dose activity, negative = toxicity, usual class: cytotoxic; 2% of 360,000 active;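 further: 0% = DMSO wells and -100% = cell-free medium wells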
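Knockdown cells (IDH1KD HT-1080) received compounds 2 h after plating at 750 cells/well and were kept 48 h at 37 °C in 5% FBS RPMI. A CellTiter-Glo luminescence read gave % activity for curve fitting.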
Starred values were filed as active, the others as inactive; i = inactive; ? = inconclusive; nt = no result given; ! = not active in a repeat. A selection: hits, their analogues and other compounds. The true share with any hit is near 7.9%. The call rests on the fitted dose curve; in most records, active means well fitted curve in the direction sought with a large enough effect; inconclusive means small, poorly fitted or top-dose-only effect, or another doubt; inactive means no such curve, though single readings can be large; an effect the other way counts as inactive or inconclusive. Potency means the concentration at half of the fitted maximal effect.

SMILES | KB-3-1 tox | MCF10A rereplic | SW480 rerep | HT1080NT lethal | KB-V1 cytotox | HT1080 IDH1KD tx
Cc1cc(S(=O)(=O)n2ccnc2C(C)C)cc([N+](=O)[O-])c1C | i | nt | nt | nt | i | nt
Clc1ccc(CNC2CCN(Cc3ccccc3)CC2)cc1 | i | 1% | -2% | -26% | i | ?
COc1ccc(NS(=O)(=O)c2cc([N+](=O)[O-])ccc2NN=Cc2ccccc2OCC(=O)O)cc1 | i | 21µM* | ? | -3% | i | -15%
CCn1c(=O)c2cc(C(=O)Nc3cc(F)ccc3F)sc2c2ccccc21 | i | nt | nt | nt | i | nt
Cc1sc2ncnc(N3CCN(C(=O)c4ccco4)CC3)c2c1C | ? | ? | -1% | -26% | 18µM* | -27%
O=C(Nc1ncc(Cc2cccc(Cl)c2)s1)C1=NCCN1 | i | -3% | 8% | 20µM* | i | 0%
CCc1ccc(C(=O)c2cn(CC(=O)Nc3ccc4c(c3)OCO4)c3cc(OC)c(OC)cc3c2=O)cc1 | i | nt | nt | nt | i | nt
COc1ccc(N2CC(NC(=O)c3cccs3)CC2=O)cc1OC (configuration not stated) | i | nt | nt | nt | i | nt
CCCC(CCC)C(=O)NC1CC(=O)N(c2ccc3c(c2)OCCO3)C1 (configuration not stated) | i | nt | nt | nt | i | nt
CCNC(=O)N1CCN(CCCC(c2ccc(F)cc2)c2ccc(F)cc2)CC1 | i | ? | -15% | 16µM* | ? | ?
COc1cccc(CN2CCCN(S(=O)(=O)c3ccc(Br)cc3)CC2)c1 | i | ? | ? | -13% | ? | -29%
Cn1nnnc1Sc1ncnc2scc(-c3cccs3)c12 | ? | 10µM* | ? | nt | ? | nt
COc1ccc(-c2nc3ccc(NS(C)(=O)=O)cc3o2)cc1 | i | nt | nt | nt | i | nt
COc1ccc(COCC(O)CN2CCN(S(=O)(=O)c3c(F)cccc3F)CC2)cc1OC (configuration not stated) | i | 10% | ? | 5% | 13µM* | 0%
CC1CCN(C(=O)CCCOc2cc(=O)n(C)c3ccccc23)CC1 | i | 15% | -16% | -2% | ? | -2%
Cc1ccc(-c2c(C(=O)NCc3ccc(F)cc3)oc(=O)c3ccccc23)cc1 | i | 9% | 0% | -2% | 16µM*! | -3%
O=C(CCc1nc2ccccc2c(=O)[nH]1)Nc1cc(Cl)ccc1N1CCCC1 | i | 1% | -1% | -2% | 15µM* | 1%
Cc1oc(-c2ccc(Cl)cc2)nc1Cn1c(=O)cc(C)c2c(C)nn(-c3ccccc3)c21 | i | nt | nt | nt | i | nt
CCOc1cc2[nH]c(=O)n(Cc3ccc(C(=O)N4CCN(c5cccc(Cl)c5)CC4)cc3)c(=O)c2cc1OCC | i | nt | nt | nt | i | nt
CN(C)c1ccc(/C=N/NC(N)=S)cc1[N+](=O)[O-] | 15µM* | -5% | -14% | 0% | 6.5µM* | -7%
COc1ccc(S(=O)(=O)N[C@H]2CC[C@H](CCNC(=O)c3ccccc3F)O[C@@H]2CO)cc1 | i | nt | nt | 18% | i | 12%
CO/N=C/c1ccc(OC)c(Oc2nc(OC)cc(OC)n2)c1 | 18µM* | 16µM* | 18µM* | ? | i | ?
CCc1ccc(N2C(=O)N(CC(=O)C(C)(C)C)c3ccccc3S2(=O)=O)cc1 | i | nt | nt | nt | i | nt
O=C(NCc1ccccn1)c1cc(-c2ccncc2)nc2ccccc12 | i | 3% | 3% | 5% | i | -3%
CCC(C)n1c(=N)c(C(=O)NCc2ccccc2)cc2c(=O)n3cc(C)ccc3nc21 (configuration not stated) | i | nt | nt | nt | ? | nt
SMILES | KB-3-1 tox | MCF10A rereplic | SW480 rerep | HT1080NT lethal | KB-V1 cytotox | HT1080 IDH1KD tx
CS(=O)(=O)CCC(C(=O)Nc1cccc(C(F)(F)F)c1)N1Cc2ccccc2C1=O (configuration not stated) | i | nt | nt | nt | i | nt
O=C1CCCCCC(=O)[C@H](O)C[C@H](c2ccccc2)O1 | i | nt | nt | 9% | ? | 9%
O=C(NCCCc1ccccc1)C1CC(=O)N(c2ccc3c(c2)OCCO3)C1 (configuration not stated) | i | 3% | 0% | 6% | 23µM* | 5%
O=C(N/N=C\c1cccc(Cl)c1)c1n[nH]c2c1CCCC2 | i | ? | -8% | -6% | i | -29%
O=C(CCn1c(=O)[nH]c2ccsc2c1=O)N(CCc1ccccc1)Cc1ccccc1 | ? | 7% | 0% | -21% | 21µM* | -3%
COc1ccc(NC(=O)Nc2nnc(C(C)C)s2)cc1 | ? | -2% | -9% | -3% | 16µM* | -12%
CCCSc1nnc(NC(=O)Nc2ccc(F)cc2)s1 | 26µM* | ? | 5% | ? | ? | 12µM*
O=C(N/N=C/c1cccc(O)c1)c1ccc(COc2ccccc2Br)cc1 | i | 23µM* | 9% | -14% | i | -21%
